From PubChem BioAssay (NCI)
About 83,000 compounds went through this panel and 20% of them were active in at least one assay; those are over-represented in the sample as a whole.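 A percent growth of 40 corresponds to 60% growth inhibition; 0 means no net growth; -100 means all cells died. Active threshold: below 10.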 A number with no mark means an inactive call. Active and inactive are the calls of the source. Where a SMILES comes first, the peptide text is derived from it. Bridges are numbered along the chain shown (N, C = ends). [ ]: non-standard residue; d: D form. The star is where a group is joined. ξ: configuration not given here. ξNMePhe(4-NMe2) = CNC(Cc1ccc(N(C)C)cc1)C(=O)O; Picolinoyl(3-OH) = O=C(c1ncccc1O)*; ξPip(4-oxo) = O=C1CCNC(C(=O)O)C1; Phg = N[CH](C(=O)O)c1ccccc1; Abu = CC[CH](N)C(=O)O

Assays:
Assay in all cases: NCI-60 one-dose screen, 48 h (100 = growth as untreated, 0 = no growth, -100 = all killed)
SR leukemia = details: 10 µM
OVCAR-8 ovarian = details: 10 µM
OVCAR-5 ovarian = details: 10 µM
OVCAR-4 ovarian = details: 10 µM
SK-OV-3 ovarian = details: 10 µM
IGROV1 ovarian = details: 10 µM
OVCAR-3 ovarian = details: 10 µM
NCI/ADR-RES ovarian = details: 10 µM
T-47D breast = details: 10 µM
BT-549 breast = details: 10 µM
MDA-MB-435 melanoma = details: 10 µM
SW-620 colon = details: 10 µM
MCF7 breast = details: 10 µM unless noted
HCT-116 colon = details: 10 µM
KM12 colon = details: 10 µM
HCC-2998 colon = details: 10 µM
HS 578T breast = details: 10 µM
RPMI-8226 leukemia = details: 10 µM

Compound	growth (SR leukemia) [%]	growth (OVCAR-8 ovarian) [%]	growth (OVCAR-5 ovarian) [%]	growth (OVCAR-4 ovarian) [%]	growth (SK-OV-3 ovarian) [%]	growth (IGROV1 ovarian)	growth (OVCAR-3 ovarian) [%]	growth (NCI/ADR-RES ovarian) [%]	growth (T-47D breast) [%]	growth (BT-549 breast) [%]	growth (MDA-MB-435 melanoma)	growth (SW-620 colon)	growth (MCF7 breast) [%]	growth (HCT-116 colon) [%]	growth (KM12 colon) [%]	growth (HCC-2998 colon) [%]	growth (HS 578T breast)	growth (RPMI-8226 leukemia) [%]
c1cc[n+](C2c3ccccc3C([n+]3ccccc3)c3ccccc32)cc1 (stereo not given)	50.6	46.8	95	75.3	92.5	30.4%	77.1	106	75.5	100	79.3%	69.8%	68.8	68.2	56.7			
CC1=NN(c2ccccc2)C(=O)/C1=C\N1CC(=O)NC1=S	89.1	102	119	102	101	106%	111	103	97.1	107	105%	106%		106	103	108		
CCCCCCCCCCC1CO1 (stereo not given)	98.5	109	111	98.8	101	111%	111	110	103	109	112%		92.4	102	109	102	118%	
CC1=C(/C=C/C(C)=C/C=C/C(C)=C/CO)C(C)(C)CCC1	94.8	101	108	112	114	117%	109	103	96.6	108	107%	109%	125	107	109		105%	
CCC1NC(=O)C(NC(=O)c2ncccc2O)C(C)OC(=O)C(c2ccccc2)NC(=O)C2CC(=O)CCN2C(=O)C(Cc2ccc(N(C)C)cc2)N(C)C(=O)C2CCCN2C1=O (stereo not given) (tested in a mixture with another compound) ({Picolinoyl(3-OH)}-T[Abu]P[ξNMePhe(4-NMe2)][ξPip(4-oxo)][Phg]; ester 1-C; configuration not given here)	52.1			48.1	95.5	64%	63.1	179	64.8	54.6	57.1%	68.3%		34.2	74.9			34.1
O=C(Cc1ccc(OCc2ccccc2)cc1)NCc1ccc2c(c1)OCO2		91.1	110	107	82.4	60.4%	58.9	47.8	86.2	56.1	-42.4% (active)	28.1%	44.5	40.4	33.1	77.2	69.8%	67.7
CCCC[P+](c1ccccc1)(c1ccccc1)c1ccccc1	41.2	43.4	62.6		87.2	49.1%	43.5	106	26.5	17.8		64.5%	24.1	39.2	23.2	32.2	80.2%	
CC1SC(N)=NC1=O (stereo not given)		105	85.9	117	115	108%	116	106	106	123	109%	112%	103	108	110	107	108%	96.7
COc1cc2cc(OC(C)=O)c3cc4c(cc3c2c(OC)c1OC)OCO4		102	92.3	111	103	107%	101	95.7	106	104	102%	96.9%	93.6	104	99.8	107	91.4%	97.4
CCOC(=O)C(=O)C=P(c1ccccc1)(c1ccccc1)c1ccccc1		107	101	111	109	102%	103	103	97.7	102	113%	114%	97.5	100	99.6	107	105%	102
CCCC(=O)c1cc(C)ccc1OC		111	101	106	109	94.1%	112	112	105	107	116%	114%	103	107	110	111	118%	110
CC(C)COC(=O)COC(=O)OCCOCCOC(=O)OCC(=O)OCC(C)C		99.7	101	110	100	105%	126	106	96.7	99.2	119%	108%	98.7	103	104	101	124%	97.3
O=C1OC(c2ccc(F)cc2)CC1CN1CCOCC1 (stereo not given)		99.5	112	101	107	104%	101	101	93.6	95.5	109%	102%	97.6	92.5	102	98.8	113%	75.6
CC1CCC(C(=O)O)N1 (stereo not given)		112	91.5	99	94.2	101%	109	93	86.4	102	111%	113%	95	102	106	97.8	106%	105
CC(=O)Nc1cccc(NC(C)=O)n1	123	105	143	112	101		112	131	87.1	107	101%	99.1%	99	98.9	105	130	102%	
COc1ccc(C)cc1OC	99	102		104	108	99.8%	102	101	107	114	108%	107%	102		105	100	114%	
Cc1c(O)cnc2nn(-c3ccccc3)c(=N)n12		103	106	95.8	108	113%	113	108	100	108	107%	102%	97.5	101	95.8	98.4	127%	113
COC(=O)c1ccccc1Br		105	82.2	103	107	108%	106	100	109	109	98.5%	109%	106	92	94.7	106	113%	104
CN1C(=O)CN2CCc3ccccc3C2c2cc(Cl)ccc21 (stereo not given)		101	83.9	104	90.7	-12.2% (active)	103	96.7	104	99.7	105%	-33.6% (active)	84.5	82.5	106	98.1	-5.49% (active)	88.3
N#CC(=Nc1cccc(F)c1)C1=C(O)c2ccccc2C1=O		85.4	103	88.9	98.7	100%	92.7	89.1	83.2	89.2	99.4%	95.4%	83.2	97	102	101	99.7%	82
